Test [1] in a line: qHTS for Inhibitors of the Functional Ribonucleoprotein Complex (vRNP) of Lassa (LASV) Arenavirus: LASV Primary Screen - GLuc reporter signal (AID 1347082; calls by dose curve; tested in HEK293 reporter line; also: nearly all actives have a fitted effect of over 60% in size; as to activity change, negative = inhibition: series mostly up to about 57 µM). (qHTS replaces the single test concentration by a dilution series.)
The nature of test [2]: qHTS for Inhibitors of the Functional Ribonucleoprotein Complex (vRNP) of Lassa (LASV) Arenavirus: Viability assay - alamar blue signal for LASV Primary Screen (AID 1347083; calls by dose curve; tested in HEK293 reporter line; also: nearly all actives have a fitted effect of over 80% in size; as to activity change, negative = reduced viability: series mostly up to about 57 µM).
Test [3] in a line: qHTS for Inhibitors of the Functional Ribonucleoprotein Complex (vRNP) of Lymphocytic Choriomeningitis Arenaviruses (LCMV): Viability assay - alamar blue signal for LCMV Primary Screen (AID 1347085; calls by dose curve; tested in HEK293 reporter line; also: nearly all actives have a fitted effect of over 80% in size; as to activity change, negative = lower viability: series mostly up to about 57 µM).
In test [4] the target is Nucleoprotein (Lymphocytic choriomeningitis virus (strain Armstrong)) (UniProt P09992). The test can be described thus: qHTS for Inhibitors of the Functional Ribonucleoprotein Complex (vRNP) of Lymphocytic Choriomeningitis Arenaviruses (LCMV): LCMV Primary Screen - GLuc reporter signal (AID 1347086). Also: nearly all actives have a fitted effect of over 70% in size. As to activity change, negative = inhibition: series mostly up to about 57 µM.

Results filed as inconclusive are left out. A number with no mark means an inactive call. Active and inactive are the calls of the source. Unless noted, calls follow the shape of the full dose curve.
% is scaled to controls: 0 for no effect and ±100 for the full control effect; potency is read from the fitted curve at half-maximal effect.

Sequence of Nucleoprotein (Lymphocytic choriomeningitis virus (strain Armstrong)) (P09992 whole entry, looked up): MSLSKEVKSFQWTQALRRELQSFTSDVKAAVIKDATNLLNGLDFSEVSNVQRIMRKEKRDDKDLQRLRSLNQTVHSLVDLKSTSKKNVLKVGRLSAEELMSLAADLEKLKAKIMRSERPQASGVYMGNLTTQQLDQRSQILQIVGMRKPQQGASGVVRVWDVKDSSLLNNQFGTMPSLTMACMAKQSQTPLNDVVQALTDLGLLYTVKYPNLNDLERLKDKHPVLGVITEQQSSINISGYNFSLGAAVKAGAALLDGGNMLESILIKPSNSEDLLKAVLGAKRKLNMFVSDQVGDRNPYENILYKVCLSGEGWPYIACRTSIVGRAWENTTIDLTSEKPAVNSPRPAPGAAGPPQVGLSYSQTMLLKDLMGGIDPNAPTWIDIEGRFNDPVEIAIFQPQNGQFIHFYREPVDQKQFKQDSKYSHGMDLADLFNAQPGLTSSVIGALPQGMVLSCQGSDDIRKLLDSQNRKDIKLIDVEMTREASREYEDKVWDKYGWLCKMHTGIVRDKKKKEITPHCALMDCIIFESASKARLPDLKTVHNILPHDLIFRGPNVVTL

With `COc1c2ccoc2c(OC[C@@H](O)C(C)(C)O)c2oc(=O)ccc12`, the Potency result in test [1], in test [2], in test [3] and in test [4] was “inactive” throughout.

For `CCOC(=O)c1c(C)cc(O)cc1O`, the Potency entry in test [1], in test [2], in test [3] and in test [4] was “inactive” in each case.

For the compound `CC(C)N1[N]C(=C2C=c3cc(O)ccc3=N2)c2c(N)ncnc21`, the Potency was 2.73 µM (active) in test [1], 0.685 µM (active) in test [2], 1.09 µM (active) in test [3] and 0.611 µM (active) in test [4].

In the case of `C=C1CC[C@H](O)C/C1=C/C=C1\CCC[C@]2(C)[C@@H]([C@H](C)CCC(O)C(C)(C)O)CC[C@@H]12` (stereo not given in full), the Potency entry in test [1], in test [2], in test [3] and in test [4] was “inactive” in each case.

Turning to `C[C@]12CCC3=C4CCC(=O)C=C4CC[C@@H]3[C@H]1CC[C@@]2(O)CC#N`, the Potency result in test [1], in test [2], in test [3] and in test [4] was “inactive” throughout.

`Cn1c(=O)c2nncnc2n(C)c1=O`: the Potency entry in test [1], in test [2], in test [3] and in test [4] was “inactive” each time.

Take `CC1CCC[C@H](O)CCCCCc2cc(O)cc(O)c2C(=O)O1` (stereo not given in full): the Potency entry in test [1], in test [2], in test [3] and in test [4] was “inactive” in each case.

Regarding `COc1c2c(nc3occc13)C(CCC(C)(C)O)(OC)C(O)CC2` (stereo not given), the Potency result in test [1], in test [2], in test [3] and in test [4] was “inactive” throughout.

On to `CC1(C)C=Cc2c(c3c(c4c(=O)c(-c5ccc(O)cc5)coc24)OC(C)(C)CC3)O1`, for which the Potency result in test [1], in test [2], in test [3] and in test [4] was “inactive” in each case.

In the case of `C[C@@H](Cc1cc2c(c(C(N)=O)c1)N(CCCO)CC2)NCCOc1ccccc1OCC(F)(F)F`, the Potency result in test [1], in test [2], in test [3] and in test [4] was “inactive” each time.

As to `COc1c(O)cc2c(=O)oc3c(OC)c(O)cc4c(=O)oc1c2c34`, the Potency result in test [1], in test [2], in test [3] and in test [4] was “inactive” each time.

For `C[C@@H]1CC[C@H]2[C@H](C)[C@H]3CC[C@H]4C5[C@@H](O)CC6=CC(=O)CC[C@]6(C)[C@H]5C[C@H]4C3C(=O)N2C1` (stereo not given in full), the Potency result in test [1], in test [2], in test [3] and in test [4] was “inactive” in each case.

On to `C[C@H](Cn1cnc2c(N)ncnc21)OCP(=O)(O)O`, for which the Potency entry in test [1], in test [2], in test [3] and in test [4] was “inactive” in each case.

Regarding `C/C1=C\[C@@H](O)C(C(C)C)C(OC(=O)c2ccc(O)cc2)C/C(C)=C/CC1` (stereo not given in full), the Potency result in test [1], in test [2], in test [3] and in test [4] was “inactive” each time.

Turning to `CC(=O)c1ccccc1O`, the Potency result in test [1], in test [2], in test [3] and in test [4] was “inactive” each time.

Consider `O=C1CCCCCCCCCCCCCC1`, for which the Potency result in test [1], in test [2], in test [3] and in test [4] was “inactive” throughout.

Take `COc1ccc2[nH]c3c(c2c1)CCn1c-3nc2ccccc2c1=O`: the Potency result in test [1], in test [2], in test [3] and in test [4] was “inactive” in each case.

For the compound `COc1ccc2c(=O)c(-c3ccc(OC)c(OC)c3)coc2c1`, the Potency result in test [1], in test [2], in test [3] and in test [4] was “inactive” each time.

For `O=C(Nc1nnc(-c2ccco2)o1)c1cc(-c2ccccc2)nc2ccccc12`, the Potency result in test [1], in test [2], in test [3] and in test [4] was “inactive” throughout.

Turning to `c1ccc(-c2ccc3ccccc3n2)cc1`, the Potency result in test [1], in test [2], in test [3] and in test [4] was “inactive” each time.

`CC(C)(O)C1CC[C@@]2(C)C3CCC4[C@@]5(C)CCCC(C)(C)C5C(O)C[C@]4(C)[C@]3(C)CC[C@@H]12` (stereo not given in full): the Potency entry in test [1], in test [2], in test [3] and in test [4] was “inactive” each time.

As to `CC1=C(O)C(=O)CO1`, the Potency entry in test [1], in test [2], in test [3] and in test [4] was “inactive” in each case.

Consider `C=CC(C)(CCC=C(C)C)OC(=O)C(C)C` (stereo not given), for which the Potency result in test [1], in test [2], in test [3] and in test [4] was “inactive” each time.

In the case of `CC(=O)O[C@@H]1[C@H](OC(=O)CC(C)C)c2c(ccc3ccc(=O)oc23)OC1(C)C`, the Potency entry in test [1], in test [2], in test [3] and in test [4] was “inactive” throughout.

`Cc1ccc([N+](=O)[O-])cc1S(=O)(=O)N(C)N=Cc1cnc2ccc(Br)cn12`: the Potency was 0.0217 µM (active) in test [1], 0.0243 µM (active) in test [2], 0.0611 µM (active) in test [3] and 0.217 µM (active) in test [4].

As to `COc1ccc(CNC(=S)NCc2ccc(OC)cc2)cc1`, the Potency result in test [1], in test [2], in test [3] and in test [4] was “inactive” in each case.

As to `CC1(C)CC(=O)CC(C)(C)N1`, the Potency result in test [1], in test [2], in test [3] and in test [4] was “inactive” in each case.

In the case of `c1ccc2cnccc2c1`, the Potency result in test [1], in test [2], in test [3] and in test [4] was “inactive” each time.

Take `CCCCC/C=C\C/C=C\C=C\[C@@H](O)C/C=C\CCCC(=O)O`: the figures for the activity change, negative = inhibition in test [1] and in test [4] were -0.303% [at 0.757 µM] and 14.7% [at 0.757 µM], respectively. For the same compound, the activity change, negative = reduced viability in test [2] was 9.41% [at 0.757 µM]. Moreover, the activity change, negative = lower viability in test [3] is 16.7% [at 0.757 µM].

Turning to `Cc1nc(C)c(C)nc1C`, the Potency entry in test [1], in test [2], in test [3] and in test [4] was “inactive” in each case.
